Rows were chosen to be rich in hits. Some 3.6% of all compounds tested hit in one or more screens of this group.
DUSP3 inh = DUSP3 (human) phosphatase inhibition. inhibition, % at 13.3 µM. recombinant VHR phosphatase, pNPP absorbance. actives 0.52% (n = 290,000). AID 1654. P51452; in the data active = inhibition above about 50%
Target sequence (P51452 whole entry, looked up): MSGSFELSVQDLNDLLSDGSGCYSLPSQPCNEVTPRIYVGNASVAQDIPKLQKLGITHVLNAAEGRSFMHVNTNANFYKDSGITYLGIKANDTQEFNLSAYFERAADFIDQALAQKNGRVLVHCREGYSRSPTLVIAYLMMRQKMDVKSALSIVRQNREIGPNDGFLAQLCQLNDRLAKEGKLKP
GDH-TPI counter-1 = counter-screen for M. tuberculosis FBA inhibitors: GDH-TPI coupled enzymes | GDH-TPI coupled enzyme counterscreen, NADH absorbance | inhibition, % at 4.8 µM | actives 1.2% (n = 360,000); in the data active = inhibition above about 30%;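 also: 0% = DMSO wells and 100% = wells lacking the enzyme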
Mtb bLac sens = beta-lactam sensitization of Mtb H37Rv | inhibition, % at 25 µM | actives 0.27% (n = 330,000) | M. tuberculosis H37Rv growth with meropenem, percent inhibition; call rule not given here;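 also: growth measured after seven days incubation then overnight dye step; 0% = bacteria only wells and 100% = bacteria with antibiotic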
Mtb FBA inh = inhibits M. tuberculosis FBA enzyme; P9WQA3; purified M. tuberculosis FBA, fluorescence read-out; inhibition, % at 1 µM; actives 2.3% (n = 360,000); AID 588726;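 also: 0% = vehicle and 100% = reference inhibitor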
Target sequence (P9WQA3 whole entry, looked up): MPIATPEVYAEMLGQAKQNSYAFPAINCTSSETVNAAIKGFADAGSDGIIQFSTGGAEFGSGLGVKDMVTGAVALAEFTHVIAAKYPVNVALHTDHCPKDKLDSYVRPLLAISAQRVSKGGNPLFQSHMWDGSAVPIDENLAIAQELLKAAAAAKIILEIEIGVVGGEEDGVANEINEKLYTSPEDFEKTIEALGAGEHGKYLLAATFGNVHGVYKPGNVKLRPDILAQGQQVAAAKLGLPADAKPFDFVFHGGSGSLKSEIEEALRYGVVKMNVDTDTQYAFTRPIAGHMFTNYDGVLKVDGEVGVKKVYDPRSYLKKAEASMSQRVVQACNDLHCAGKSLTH
Mtb hypoxia rep = reduces hypoxia-regulated biosensor signal in M. tuberculosis; M. tuberculosis hypoxia-regulated fluorescent reporter, fluorescence; fluorescence inhibition, % (test concentration not listed); actives 0.1% (n = 300,000); AID 1159583; in the data active = fluorescence inhibition mostly above about 23%, no sharp cut-off; inactive = mostly below about 17%
Mtb FBA confirm = Mtb FBA inhibition, confirmed | shares compounds with Mtb FBA inh | inhibition, % at 1 µM | AID 651616 | purified M. tuberculosis FBA, fluorescence read-out | actives 78% (n = 5,600);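 also: 0% = vehicle wells and 100% = reference inhibitor wells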
GDH-TPI counter-2 = GDH-TPI inhibition counter-screen for FBA inhibitors; inhibition, % at 1 µM; actives 81% (n = 5,600); shares compounds with Mtb FBA inh; GDH-TPI coupled enzyme counterscreen, fluorescence; AID 652141; in the data active = inhibition above about 10%
* marks the source's active call; other numbers are inactive results; ? = inconclusive; / = no result shown; + = active, no number. Rule as the data show it, unless noted: active = inhibition above about 27%; inactive = the rest.

SMILES	DUSP3 inh	GDH-TPI counter-1	Mtb bLac sens	Mtb FBA inh	Mtb hypoxia rep	Mtb FBA confirm	GDH-TPI counter-2
CC(C)=CCC/C(C)=C/CC/C(C)=C/COc1ccc2ccc(=O)oc2c1	/	2	14	30*	/	-7	-8
Cc1ccc(-c2nn(-c3ccccc3)cc2/C=C/C(=O)O)o1	2	16	66	39*	10	-2	-3
Cc1ccc(C(O)c2ncc(-c3cccc4ccccc34)[nH]2)cc1F (stereo not given)	/	1	/	27*	/	19	13*
CCn1c(C)c(CCC(=O)O)c(=O)n2nc(-c3ccccc3OC)cc12	-10	12	-3	54*	-9	40*	41*
Cn1c(-c2ccc(Cl)nc2)nc2ccccc21	/	-1	2	37*	6	113*	83*
Cc1ccc(S(=O)(=O)c2c(N)n(NC(=O)c3ccccc3C)c3nc4ccccc4nc23)cc1	12	9	1	39*	2	193*	143*
CC(=O)c1cc2c(s1)-c1cc(F)ccc1OC2	0	20	0	87*	-6	63*	51*
COc1ccccc1Oc1c(C)oc2cc(OC(=O)c3ccco3)ccc2c1=O	-14	14	-2	55*	7	119*	111*
CC1CN(C(C)CO)C(=O)c2cccc(NC(=O)C3CC3)c2OC1CN(C)Cc1ccc(Oc2ccccc2)cc1 (stereo not given)	/	/	/	/	6	/	/
O=C(Nc1c2ccccc2nc2ccccc12)C(Cl)(Cl)Cl	23	8	29	90*	12	14	3
CNCC(=O)Nc1ccc(Cl)c(C(F)(F)F)c1	20	2	-6	-3	17	/	/
CCCOc1ccc(-c2cn3ccccc3n2)cc1	37	3	6	30*	12	55*	38*
CCCC(=O)Nc1c(-c2ccc(OC)cc2)c(=O)c2ccccc2n1C	15	23	-3	28*	5	0	-3
O=C(O)c1ccc(C(=O)Nc2cccc3ccccc23)c(C(=O)O)c1	-1	9	7	54*	9	155*	111*
OCCNc1c2ccccc2nc2c(F)c(F)c(F)c(F)c12	-1	2	-5	72*	9	+	+
CC(NS(=O)(=O)C=Cc1ccccc1)c1ccccc1 (stereo not given)	/	/	/	/	12	/	/
CNc1cccc(-c2cc(OC)c(OC)c(OC)c2)n1	/	16	/	17	/	/	/
COC(=O)C1=C(c2ccc(F)cc2OCc2ccccc2)CC2CCC1N2C(=O)NCc1ccc(C(F)(F)F)cc1 (stereo not given)	/	/	/	/	10	/	/
O=C(NCCc1ccccc1)c1cnc2ccccn2c1=O	25	30	1	105*	-13	113*	88*
CC(=NNc1nc(C)cc(C)n1)c1ccc(Br)cc1	/	/	/	/	-7	/	/
CCOc1ccc(C(=O)NCc2ccccn2)cc1	-17	3	-8	0	2	/	/
Cc1nn(-c2ccccn2)c2nc(-c3cccs3)cc(C(=O)NCc3ccco3)c12	33	30	-9	48*	-1	59*	61*
CN1CCc2c(sc3c2C(=O)NC(c2cccs2)N3)C1 (stereo not given)	18	15	3	26	1	/	/
CCCc1cc(CCC)n2nc(N)nc2n1	/	5	/	32*	/	+	179*
CCOc1cccc2sc(N(CCN(C)C)C(=O)/C=C/c3cccs3)nc12	10	4	100	-6	13	/	/
SMILES	DUSP3 inh	GDH-TPI counter-1	Mtb bLac sens	Mtb FBA inh	Mtb hypoxia rep	Mtb FBA confirm	GDH-TPI counter-2
CC(C)(C)NC(=O)C(c1ccncc1)N(CC1CCCO1)C(=O)Cn1nnc(-c2ccc(F)cc2)n1 (stereo not given)	14	5	4	0	7	/	/
Cc1ccc2nc(-c3ccc(NC(=O)CN4C(=O)c5ccccc5C4=O)cc3)sc2c1	24	9	7	34*	16	-6	-6
COc1ccccc1-c1oc2ccccc2c1C#CC(C)(C)O	/	14	?	55*	-4	+	+
Cc1cccc(NC(=O)NC(C)C(=O)O)c1 (stereo not given)	/	/	/	/	5	/	/
COc1ccc(-c2ccc(C#N)c(SCC(=O)NC3CC3)n2)cc1OC	23	25	-2	99*	15	108*	111*
COc1cc(S(C)=O)ccc1-c1nc2ncccc2[nH]1 (stereo not given)	/	32*	-2	55*	4	90*	72*
CCOc1ccc2nc(SCC3CC3(Cl)Cl)[nH]c2c1 (stereo not given)	4	5	-2	-2	5	/	/
Cc1cc(C)n2cc(CSc3nnnn3C)nc2n1	13	6	-5	28*	1	+	187*
COc1cc(OC)c(OC)cc1C=NNc1ccc(Cl)nn1	/	/	/	/	17	/	/
COc1ccc2oc(C(=O)OCC(=O)N(CCC#N)c3ccccc3)c(C)c2c1	10	-1	-2	39*	3	1	-5
O=C(NN=C/C=C/c1ccc(Br)cc1)c1ccc2c(c1)OCO2	/	/	/	/	-5	/	/
CC(=NOCON=C(C)c1ccccc1)c1ccccc1	/	/	/	/	4	/	/
CNC(=O)c1ccc(-c2sc3nc(N4CCOCC4)c4c(c3c2N)CCCC4)o1	8	11	61	14	8	/	/
COC(=O)c1sc2ccccc2c1C(=O)OC	29	9	/	-1	-6	/	/
O=[N+]([O-])c1cc(C=NNc2nc3ccccc3[nH]2)c(O)cc1O	/	/	/	/	12	/	/
COc1cccc(C2c3[nH]c4ccccc4c3CCN2C(=O)Cn2cncn2)c1OC (stereo not given)	35	-5	-4	-1	4	/	/
S=c1[nH]ncn1N=Cc1cccs1	/	/	/	/	6	/	/
COc1ccc2oc(C(=O)OCC(=O)NCCc3ccccc3)c(C)c2c1	/	8	-12	32*	0	58*	43*
Cc1ccc2c(c1)COc1c3ccc(C(=O)N[C@@H](C)CO)cc3nn1-2	34	21	14	34*	/	+	+
COC(=O)C(Cc1ccccc1)NC(=O)[C@@]1(C)CC1C(NC(=O)OCc1ccccc1)c1ccccc1 (stereo not given in full)	/	/	/	/	-3	/	/
CC1OC(OC2C(COC3OC(CO)C(O)C(O)C3O)OC(OC3CC[C@]4(C)C(CC[C@@]5(C)C4CC=C4C6CC(C)(C)CC[C@]6(CO)C(O)C[C@]45C)C3(C)C)C(O)C2O)C(O)C(O)C1O (stereo not given in full)	/	/	/	/	-1	/	/
CCOc1cccc(/C=C2/NC(=O)N(CC(=O)Nc3cccc(C)c3)C2=O)c1O	1	25	-8	-2	-7	/	/
Cc1onc(-c2c(Cl)cccc2Cl)c1CON=C(C#N)c1c(Cl)cccc1Cl	/	/	/	/	5	/	/
CCOC(=O)CCSc1nc(C)c2cc(C)c(C)cc2n1	18	-3	96	2	-7	/	/
CCC1=C(OC(=O)N(CC)CC)N2C(=O)OC(=NCC(=O)OC)[C@]2(Cc2ccccc2)C2C1=CCC1C(=O)N(CC(=O)OC)C(=O)C12 (stereo not given in full)	/	/	/	/	4	/	/
CCCc1cc(=O)n2c(nc3ccccc32)[nH]1	16	14	-3	47*	/	4	-5
